# Laboratory results from PubChem BioAssay (EPA / NIEHS).
# Activity calls are given as the source filed them. The calls were made as follows: active = hit-call score of the fitted dose curve at least 0.9, where 1 is the maximum; inactive = score below 0.9.
# Read-out: Insulin-like growth factor-binding protein 1 (IGFBP1), IGFBP1 (gene 3484)
# Assay: LTEA_HepaRG_IGFBP1: Life Technologies and Expression Analysis (LTEA) Assay for Insulin-like growth factor-binding protein 1 (IGFBP1) using HepaRG (AID 2283508)
# Details: mRNA level, 48 h; actives raise or lower the signal
# Method: LTEA_HepaRG is a cell based, multiplexed-readout assay that uses HepaRG, a human liver cell line, with measurements taken at 48 hours after chemical dosing on a 96-well plate.LTEA_HepaRG_IGFBP1 is one of 102 assay component(s) measured in the LTEA HepaRG cell culture assay. It is a marker of Cell proliferation, survival, death.Data from the assay component LTEA_HepaRG_IGFBP1 was analyzed into 1 endpoint. This assay endpoint, LTEA_HepaRG_IGFBP1, was analyzed with bidirectional fitting relative to DMSO as the negative control and baseline of activity. Using a type of inducible reporter, measures of mRNA induction for gain or loss-of-signal activity can be used to understand regulation of transcription factor activity. To generalize the intended target to other relatable targets, this assay endpoint is annotated to the transporter intended target family, where the subfamily is hormone carrier protein.
# A total of 1060 chemcials from the ToxCast library were tested in eight-point concentration-response experiments. Cell culture and cytotoxicity assays were conducted at Thermo Fisher Scientific's Custom Services facility (Madison, WI). A single lot of human HepaRG cells (Thermo Fisher Scientific, Frederick, MD) was used for the cell culture experiments. 96-well format collagen type I coated plates of human HepaRG cells were prepared using established methods. Briefly, cryopreserved HepaRG cells were thawed, plated at a density of approximately 100,000 cells/well in HepaRG Thaw, Plate, and General Purpose media (HPRG770, Thermo Fisher Scientific), and incubated for 48 hours. 0.5% DMSO was selected as vehicle control to balance the requisite need of DMSO in HepaRG cultures to maintain differentiation (for example, baseline metabolism, proportions of hepatocytes vs. cholangiocytes), while enabling further hepatic receptor pathway activation (for example, PXR and CAR) in response to chemical exposure. 48 hours after plating, the culture medium was replaced with HepaRG Serum-Free Incudtion Media. Cells were exposed to each test chemical in duplicate and maintained in CO2 incubators for another 48 hours. Chemical plates were thawed to room temperature and 200x concentrations of treatment groups were prepared. 8-point conentration-reponse curves were made with the highest exposure at 100 uM, followed by half-log dilutions, all in 0.5% DMSO. Each test plate contained variouse controls, induction positive controls (1mM phenobarbital), cytotoxicity positive controls ([…] aflatoxin B1), vehicle controls (0.5% DMSO), and total lysis controls (0.5% DMSO). Cell morphology images were taken using an Essen IncuCyte FLR automated microscope, with six 96-well plates imaged in about 24 minutes. Images were captured and exported and JPEG files. Spent culture media was transfered to black-well plates for the LDH assay, and remaining media was sorted at -80 C for later use. Cells were treated with RLT buffer and frozen until shipped for gene expression analysis. Total RNA was isolated from the cell suspension in 75 uL of Buffer RLT (Qiagen, Germantown, MD 20874) by Quintiles/Expression Analysis (Durham, NC) using a custom isolation procedure. Total RNA from each plate well was transferred to a preamplification plate. Fluidigm's 96.96 Dynamic ArrayTM (Fluidigm, Amsterdam, the Netherlands) technology was used for gene expression analyses by quantitative reverse transcription polymerase chain reaction (qRT-PCR, performed by Quintiles/Expression Analysis, Durham, NC)89. Standard TaqManTM Assays (Applied Biosystems/ThermoFisher Scientific, Foster City, CA) were used to assess the expression of 93 genes selected based on their selectivity and sensitivity to important hepatic receptors known to be modulated by environmental chemicals; importance in human hepatocyte functionality; and hepatotoxicity. […]
Compound,outcome,AC50
c1ccc(OP(Oc2ccccc2)Oc2ccccc2)cc1,inactive,
O=[N+]([O-])c1ccc(Cl)c(Cl)c1,inactive,
O=P(Oc1ccccc1)(Oc1ccccc1)Oc1ccccc1,,37.8 µM (active)
CN(C)C(=O)Cl,inactive,
c1nc[nH]n1,inactive,
CCNc1nc(Cl)nc(NC(C)(C)C)n1,inactive,
OCC1CO1 (stereo not given),inactive,
CCCN(CCC)c1c([N+](=O)[O-])cc(C(C)C)cc1[N+](=O)[O-],inactive,
O=C(O)C(Cl)Cl,inactive,
CCCCc1ccccc1,inactive,
ClC(Cl)(Cl)c1ccccc1,inactive,
Cc1ccc(N)cc1N,inactive,
CSC(C)(C)C=NO,inactive,
Nc1ccc2ccccc2c1,inactive,
Cc1cccc(N)c1,inactive,
CCOC(=O)c1ccccc1C(=O)OCC,inactive,
CC(C)(C)c1ccc(O)cc1,inactive,
CCC(C)(C)c1ccc(O)cc1,inactive,
CC(C)(C)OOC(C)(C)C,inactive,
COCCOCCO,inactive,

Compound,outcome,AC50
O=C(O)C1C(C(=O)O)C2(Cl)C(Cl)=C(Cl)C1(Cl)C2(Cl)Cl (stereo not given),inactive,
O=P1(N(CCCl)CCCl)NCCCO1 (stereo not given),inactive,
Nc1cc2c3c(c1)C(c1ccccc1)=N[C@@H](NC(=O)c1cccnc1)C(=O)N3CC2,inactive,
CCC1(c2ccccc2)C(=O)N=C(O)NC1=O (stereo not given),inactive,
CC(Cl)(Cl)C(=O)O,inactive,
Nc1ccc(Cl)cc1,inactive,
[N-]=[N+]=[N-],,86.4 µM (active)
CCCCN(CCCC)N=O,inactive,
c1ccc2c(c1)Nc1ccccc1S2,inactive,
CCOP(=S)(Oc1ccc([N+](=O)[O-])cc1)c1ccccc1 (stereo not given),,5.97 µM (active)
ClC(Cl)c1ccccc1,inactive,
CC(Cc1ccc(OCC(=O)O)cc1)NCC(O)c1csc(C(F)(F)F)n1 (stereo not given),inactive,
CCOP(=S)(OCC)SCSCC,inactive,
CCCCCCCc1ccc(O)cc1,inactive,
c1cc2c3c(cccc3c1)CC2,inactive,
Cc1ccc(O)cc1C,inactive,
CCOS(=O)(=O)OCC,inactive,
Cc1ccc([N+](=O)[O-])cc1C,inactive,
CCN(CC)c1ccccc1,inactive,
O=[N+]([O-])c1ccccc1,inactive,
